The source of these data is publication PMC9911399, “Two distinct binding modes provide the RNA-binding protein RbFox with extraordinary sequence specificity”.

Positions count from the first letter of the chain named. Whole data set: some 16,000 sequences, median “ka relative to ugcaugu” near 0.0091, cut for the highest 2% near 0.032. Only a selection was taken, and the highest values are over-represented in it overall.

T1: RBFOX1 RRM (Homo sapiens, UniProt Q9NWB1 109-208)
T1 sequence: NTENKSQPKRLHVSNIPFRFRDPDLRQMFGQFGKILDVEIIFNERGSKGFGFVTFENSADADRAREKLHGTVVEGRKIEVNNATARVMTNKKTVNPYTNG

B1: GACAUGU (DNA:RNA)
RNA: GGGAGACCGGAAUUCAGAUUGUCCGACAUGUUUAAAUCCCGUCGUAGCCACCA
DNA 1: CAATCTGAATTCCGGTCTCCC
DNA 2: TGGTGGCTACGACGGGATT
B2: GACACAU (DNA:RNA)
RNA: B1 RNA with U29C, G30A
DNA 1: CAATCTGAATTCCGGTCTCCC
DNA 2: TGGTGGCTACGACGGGATT
B3: GAACACU (DNA:RNA)
RNA: B1 RNA with C27A, A28C, U29A, G30C
DNA 1: CAATCTGAATTCCGGTCTCCC
DNA 2: TGGTGGCTACGACGGGATT
B4: AGUUCUC (DNA:RNA)
RNA: GGGAGACCGGAAUUCAGAUUGUCCAGUUCUCUUAAAUCCCGUCGUAGCCACCA
DNA 1: CAATCTGAATTCCGGTCTCCC
DNA 2: TGGTGGCTACGACGGGATT
B5: CUCUCGG (DNA:RNA)
RNA: B4 RNA with A25C, G26U, U27C, U30G, C31G
DNA 1: CAATCTGAATTCCGGTCTCCC
DNA 2: TGGTGGCTACGACGGGATT
B6: GAGGGCA (DNA:RNA)
RNA: B1 RNA with C27G, A28G, U29G, G30C, U31A
DNA 1: CAATCTGAATTCCGGTCTCCC
DNA 2: TGGTGGCTACGACGGGATT
B7: UGCACGA (DNA:RNA)
RNA: B1 RNA with G25U, A26G, U29C, U31A
DNA 1: CAATCTGAATTCCGGTCTCCC
DNA 2: TGGTGGCTACGACGGGATT
B8: UGCACCA (DNA:RNA)
RNA: B4 RNA with A25U, U27C, U28A, U30C, C31A
DNA 1: CAATCTGAATTCCGGTCTCCC
DNA 2: TGGTGGCTACGACGGGATT
B9: UGCACGC (DNA:RNA)
RNA: B4 RNA with A25U, U27C, U28A, U30G
DNA 1: CAATCTGAATTCCGGTCTCCC
DNA 2: TGGTGGCTACGACGGGATT
B10: UGCACGG (DNA:RNA)
RNA: B1 RNA with G25U, A26G, U29C, U31G
DNA 1: CAATCTGAATTCCGGTCTCCC
DNA 2: TGGTGGCTACGACGGGATT
B11: ACGCUGC (DNA:RNA)
RNA: B4 RNA with G26C, U27G, U28C, C29U, U30G
DNA 1: CAATCTGAATTCCGGTCTCCC
DNA 2: TGGTGGCTACGACGGGATT
B12: UGCCCGG (DNA:RNA)
RNA: B4 RNA with A25U, U27C, U28C, U30G, C31G
DNA 1: CAATCTGAATTCCGGTCTCCC
DNA 2: TGGTGGCTACGACGGGATT
B13: UGCACAA (DNA:RNA)
RNA: B4 RNA with A25U, U27C, U28A, U30A, C31A
DNA 1: CAATCTGAATTCCGGTCTCCC
DNA 2: TGGTGGCTACGACGGGATT
B14: ACCACGG (DNA:RNA)
RNA: B1 RNA with G25A, A26C, U29C, U31G
DNA 1: CAATCTGAATTCCGGTCTCCC
DNA 2: TGGTGGCTACGACGGGATT
B15: UGUCUGC (DNA:RNA)
RNA: B4 RNA with A25U, U28C, C29U, U30G
DNA 1: CAATCTGAATTCCGGTCTCCC
DNA 2: TGGTGGCTACGACGGGATT
B16: UUCUUAU (DNA:RNA)
RNA: B1 RNA with G25U, A26U, A28U, G30A
DNA 1: CAATCTGAATTCCGGTCTCCC
DNA 2: TGGTGGCTACGACGGGATT
B17: UGAUCGU (DNA:RNA)
RNA: B4 RNA with A25U, U27A, U30G, C31U
DNA 1: CAATCTGAATTCCGGTCTCCC
DNA 2: TGGTGGCTACGACGGGATT
B18: CCACUCA (DNA:RNA)
RNA: B1 RNA with G25C, A26C, C27A, A28C, G30C, U31A
DNA 1: CAATCTGAATTCCGGTCTCCC
DNA 2: TGGTGGCTACGACGGGATT
B19: GCAAACU (DNA:RNA)
RNA: B1 RNA with A26C, C27A, U29A, G30C
DNA 1: CAATCTGAATTCCGGTCTCCC
DNA 2: TGGTGGCTACGACGGGATT
B20: GGAACAC (DNA:RNA)
RNA: B4 RNA with A25G, U27A, U28A, U30A
DNA 1: CAATCTGAATTCCGGTCTCCC
DNA 2: TGGTGGCTACGACGGGATT
B21: UAGCAUC (DNA:RNA)
RNA: B4 RNA with A25U, G26A, U27G, U28C, C29A
DNA 1: CAATCTGAATTCCGGTCTCCC
DNA 2: TGGTGGCTACGACGGGATT
B22: AGCAUGA (DNA:RNA)
RNA: B1 RNA with G25A, A26G, U31A
DNA 1: CAATCTGAATTCCGGTCTCCC
DNA 2: TGGTGGCTACGACGGGATT
B23: AAGCAUC (DNA:RNA)
RNA: B4 RNA with G26A, U27G, U28C, C29A
DNA 1: CAATCTGAATTCCGGTCTCCC
DNA 2: TGGTGGCTACGACGGGATT
B24: UAGCAUA (DNA:RNA)
RNA: B4 RNA with A25U, G26A, U27G, U28C, C29A, C31A
DNA 1: CAATCTGAATTCCGGTCTCCC
DNA 2: TGGTGGCTACGACGGGATT
B25: AGCCUGC (DNA:RNA)
RNA: B4 RNA with U27C, U28C, C29U, U30G
DNA 1: CAATCTGAATTCCGGTCTCCC
DNA 2: TGGTGGCTACGACGGGATT
B26: AAGCAUG (DNA:RNA)
RNA: B4 RNA with G26A, U27G, U28C, C29A, C31G
DNA 1: CAATCTGAATTCCGGTCTCCC
DNA 2: TGGTGGCTACGACGGGATT
B27: AAGCAUA (DNA:RNA)
RNA: B4 RNA with G26A, U27G, U28C, C29A, C31A
DNA 1: CAATCTGAATTCCGGTCTCCC
DNA 2: TGGTGGCTACGACGGGATT
B28: ACCAGCA (DNA:RNA)
RNA: B1 RNA with G25A, A26C, U29G, G30C, U31A
DNA 1: CAATCTGAATTCCGGTCTCCC
DNA 2: TGGTGGCTACGACGGGATT
B29: AGCAUAA (DNA:RNA)
RNA: B1 RNA with G25A, A26G, G30A, U31A
DNA 1: CAATCTGAATTCCGGTCTCCC
DNA 2: TGGTGGCTACGACGGGATT
B30: AGAAUGC (DNA:RNA)
RNA: B4 RNA with U27A, U28A, C29U, U30G
DNA 1: CAATCTGAATTCCGGTCTCCC
DNA 2: TGGTGGCTACGACGGGATT
B31: AGCAUGC (DNA:RNA)
RNA: B1 RNA with G25A, A26G, U31C
DNA 1: CAATCTGAATTCCGGTCTCCC
DNA 2: TGGTGGCTACGACGGGATT
B32: UAGCAUG (DNA:RNA)
RNA: B4 RNA with A25U, G26A, U27G, U28C, C29A, C31G
DNA 1: CAATCTGAATTCCGGTCTCCC
DNA 2: TGGTGGCTACGACGGGATT

For this assay, the target named is T1, RBFOX1 RRM. Description: EMSA; HiTS-Eq, 1 nM pool, 10 min; buffer printed only for the single-RNA assays: 10 mM Tris pH 7.5, 150 mM NaCl, 3.4 mM EDTA, 0.001% NP-40, 30 C. The conditions noted are these: tags: His6 N-terminal (pET28a); label: 5' 32P. An outline of the steps:
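Purified wild-type or mutant RbFox RRM at increasing concentrations was equilibrated with 1 nM of 5′-radiolabelled RNA carrying 7 randomized nucleotides for 10 min in 50 µL. Unbound RNA was separated by 8% native PAGE and sequenced. Relative association constants came from read-count changes of each RNA species compared with the control reaction, normalised to the cognate motif.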
On the technique in general: In EMSA bound probe runs differently from free probe, usually more slowly.
B1: the binding signal is 0.0153 KA relative to UGCAUGU.

In the case of B2, the binding signal is 0.000474 KA relative to UGCAUGU.

As for B3, the binding signal was 0.00588 KA relative to UGCAUGU.

As to B4, the binding signal is 0.0138 KA relative to UGCAUGU.

Consider B5, for which the binding signal is 0.0101 KA relative to UGCAUGU.

As to B6, the binding signal was 0.0138 KA relative to UGCAUGU.

Turning to B7, the binding signal is 0.0767 KA relative to UGCAUGU.

On to B8, for which the binding signal was 0.00925 KA relative to UGCAUGU.

B9: the binding signal was 0.252 KA relative to UGCAUGU.

For the molecule B10, the binding signal is 0.077 KA relative to UGCAUGU.

Turning to B11, the binding signal was 0.0121 KA relative to UGCAUGU.

For the molecule B12, the binding signal was 0.0184 KA relative to UGCAUGU.

As to B13, the binding signal is 0.00911 KA relative to UGCAUGU.

On to B14, for which the binding signal was 0.0054 KA relative to UGCAUGU.

As for B15, the binding signal was 0.0316 KA relative to UGCAUGU.

For B16, the binding signal was 0.00377 KA relative to UGCAUGU.

Turning to B17, the binding signal is 0.0285 KA relative to UGCAUGU.

Regarding B18, the binding signal is 0.0037 KA relative to UGCAUGU.

On to B19, for which the binding signal is 0.00432 KA relative to UGCAUGU.

Turning to B20, the binding signal was 0.0079 KA relative to UGCAUGU.

For the molecule B21, the binding signal is 0.0216 KA relative to UGCAUGU.

B22: the binding signal was 0.35 KA relative to UGCAUGU.

Regarding B23, the binding signal is 0.0137 KA relative to UGCAUGU.

As to B24, the binding signal is 0.011 KA relative to UGCAUGU.

Consider B25, for which the binding signal is 0.0203 KA relative to UGCAUGU.

Take B26: the binding signal is 0.674 KA relative to UGCAUGU.

B27: the binding signal is 0.00459 KA relative to UGCAUGU.

For B28, the binding signal was 0.0049 KA relative to UGCAUGU.

Take B29: the binding signal is 0.00471 KA relative to UGCAUGU.

With B30, the binding signal was 0.022 KA relative to UGCAUGU.

Take B31: the binding signal was 0.888 KA relative to UGCAUGU.

Turning to B32, the binding signal is 0.795 KA relative to UGCAUGU.
